Experimental data as given in PubChem BioAssay (NCI).
About 79,000 compounds went through this panel and 15% of them were active in at least one assay; those are over-represented in the sample as a whole. Rule as the data show it: active = growth inhibition above about 70%; inactive = the rest.

What was measured:
[1] = NCI Yeast Anticancer Drug Screen. Data for the rad50 strain (AID 155);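 also: 0% = growth of vehicle-only cultures of the same strain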; details: S. cerevisiae rad50 strain growth inhibition; at 50.0 µM; hits give high values
Summary of the method: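 Readout: growth inhibition relative to vehicle-treated cultures. Compound exposure was carried out in a genetically defined yeast strain deficient in DNA damage repair.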

[2] = NCI Yeast Anticancer Drug Screen. Data for the mec2-1 strain (AID 157); details: S. cerevisiae mec2-1 strain, at 50.0 µM, hits give high values
Summary of the method: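 Yeast mec2-1 mutant treated with compound. Readout: growth inhibition vs vehicle controls.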

[3] = NCI Yeast Anticancer Drug Screen. Data for the sgs1 mgt1 strain (AID 161);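 also: 0% = growth of cultures given vehicle only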; details: S. cerevisiae sgs1 mgt1 strain, at 50.0 µM, hits give high values
Summary of the method: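 Test agents were incubated with a DNA-repair-mutant yeast strain. Growth was then read and compared against vehicle-treated controls.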

[4] = NCI Yeast Anticancer Drug Screen. Data for the cln2 rad14 strain (AID 165);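 also: 0% = growth equal to vehicle treated cultures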; details: S. cerevisiae cln2 rad14 strain, at 50.0 µM, hits give high values
Summary of the method: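 cln2 rad14 yeast strain; compound exposure; growth inhibition read vs vehicle controls.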

[5] = NCI Yeast Anticancer Drug Screen. Data for the bub3 strain (AID 167); details: S. cerevisiae bub3 mutant strain, at 50.0 µM, hits give high values
Summary of the method: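 Readout: yeast growth inhibition, expressed relative to vehicle-only wells. The test organism is a mutant strain from a panel with lesions in DNA repair or checkpoint genes.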

[6] = NCI Yeast Anticancer Drug Screen. Data for the mlh1 rad18 strain (AID 175); details: S. cerevisiae mlh1 rad18 strain growth inhibition; at 50.0 µM; hits give high values
Summary of the method: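 Yeast w/ defined DNA-repair lesions; compound exposure; growth vs vehicle controls → % inhibition.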

Measured: growth inhibition

CN(C)CCNC1c2ccccc2-c2ccccc21
inactive: [1] -15.1% | [2] -22.6% | [3] 3.35% | [4] -0.9% | [5] 10.2% | [6] -9%

CCOC(=O)C(=[N+]=[N-])C(=O)CN1C(=O)c2ccccc2C1=O
inactive: [1] -21.6% | [2] -7% | [3] -31.5% | [4] -7.7% | [5] 5.9% | [6] -15.9%

COc1ccccc1NC(=O)Nc1ccccc1
inactive: [1] 1.9% | [2] -4.3% | [3] 3.7% | [4] -23.5% | [5] -4.65% | [6] 0.3%

c1ccc(C2SCCCS2)cc1
inactive: [1] 33.2% | [2] 5.25% | [3] 17.8% | [4] 18.4% | [5] -4.5% | [6] 18.4%

CC(=O)Nc1ccc(S(=O)(=O)Nc2cc(Cl)cc(Cl)c2)cc1
inactive: [1] 15.7% | [2] -10.2% | [3] -0.05% | [4] 8.75% | [5] 2.1% | [6] -7.1%

O=S(=O)(Nc1cccc(C(F)(F)F)c1)c1ccc(F)cc1
inactive: [1] 6.95% | [2] 9.5% | [3] 11% | [4] 12.9% | [5] -3.5% | [6] 42.9%

COC(=O)c1c(C=O)cccc1[N+](=O)[O-]
inactive: [1] 22.7% | [2] -0.05% | [3] 1.75% | [4] 0.7% | [5] -14.1% | [6] 15.2%

C(=N\N(CCCCN(/N=C/c1ccccc1)c1ccccc1)c1ccccc1)/c1ccccc1
inactive: [1] 38.5% | [2] 11.2% | [3] 13.8% | [4] 21.8% | [5] -11.8% | [6] 23.9%

CCCCCCCCC1=C(CCCCCCC(=O)OC)[14CH2]1
inactive: [1] 0.25% | [2] 16.6% | [3] -11.2% | [4] 43.4% | [5] 3% | [6] 24.5%

O=C1c2ccccc2C(=C(c2ccccc2)c2ccccc2)c2ccccc21
inactive: [1] 29.1% | [2] -19.5% | [3] -10.3% | [4] 10.6% | [5] 5.35% | [6] -4.75%

Cc1nc2ccc(N)cc2[nH]c1=O
inactive: [1] 16.9% | [2] 7% | [3] 12.8% | [4] 14.5% | [5] 6.5% | [6] 25.3%

Nc1nc2c(c(-c3ccccc3)n1)CN(CCCC(=O)O)C2=O
inactive: [1] 5.75% | [2] 14.8% | [3] 3.7% | [4] -3% | [5] 11.9% | [6] -0.45%

O=C(Nc1ccc([N+](=O)[O-])cc1)Nc1nccnn1
inactive: [1] 5.15% | [2] -13.1% | [3] 10.6% | [4] -39.9% | [5] 8.4% | [6] -0.8%

CC1C(c2ccccc2)=C(c2ccccc2)C(c2ccccc2)=C(c2ccccc2)C1c1ccccc1 (stereo not given)
inactive: [1] 27.6% | [2] -19.8% | [3] 2.6% | [4] -5.55% | [5] -1.2% | [6] -10.7%

COc1ccc(C(C)(C)c2ccccc2)cc1
inactive: [1] -20.1% | [2] -45.1% | [3] -13.4% | [4] -19.9% | [5] -24.6% | [6] -18.6%

Clc1cccc(N2CCN(CCN3CCc4c([nH]c5ccccc45)C3c3cccnc3)CC2)c1 (stereo not given)
inactive: [1] 2.2% | [2] -21.7% | [3] -7.85% | [4] 9.45% | [5] -9.75% | [6] -12%

N#CC(CC(=O)c1ccccc1)c1ccccc1Cl (stereo not given)
inactive: [1] 17.2% | [2] 24.9% | [3] 31.3% | [4] 17.6% | [5] 40.4% | [6] 22%

CC(NC(=O)C(C)(C)C)c1ccc(-c2ccccc2)cc1 (stereo not given)
inactive: [1] 11.8% | [2] 29.6% | [3] 9.2% | [4] 12.6% | [5] 2% | [6] 10.8%

C=CCOC(=O)NC1C(OC(C)[C@@H](NC(=O)OCc2ccccc2)C(=O)OC(C)(C)C)OC(COC(C)=O)C(OC(C)=O)C1OC(C)=O (stereo not given in full)
inactive: [1] -26.9% | [2] -23.8% | [3] -16.4% | [4] 22.1% | [5] -1.55% | [6] -4.15%

Cn1c(N)c(/C=C/C(=O)Oc2ccccc2)c(=O)n(C)c1=O
inactive: [1] 49.7% | [2] 18.4% | [3] 16.5% | [4] 16.8% | [5] -8.8% | [6] -43.1%
